The source of these data is the supplement of paper PMC11417369.

Over roughly 25,000 sequences, “ln(normalized median fluorescence intensity)” has its median near 7.1; the highest 2% begin near 10. This is one part of a sample in which the highest values are shown more often than they occur.

The test system of this assay is PfSIP2 AP2 domain 1 (GST-tagged). As to the kind of experiment: gcPBM binding intensity (ln(normalized median fluorescence intensity)); higher = stronger DNA binding. The procedure, abridged:
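An Agilent 4 × 180k array of primer-extended double-stranded 36-bp intergenic genomic probes, with negative controls, was incubated for 1 h with GST-tagged P. falciparum DNA-binding domains expressed in E. coli. Alexa488 anti-GST antibody detected bound protein, scanned at 488 nm. Binding intensity is the highest Masliner-normalised natural-log median intensity across replicate spots of either probe orientation.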
With “ATAATTAAAAATAATATATATATAATATGATATTAT [GTGCAC_negctrl_site194]”, the “gcPBM binding intensity (ln)” value was found to be 6.94.

Turning to “GGCGTATGTGTATATACACACCCACGTATATAAATA [CACACA_site7489]”, the “gcPBM binding intensity (ln)” value worked out at 7.08. With “TTAAAGTTACATTCGACACACACATAACAACTAAAT [CACACA_site9130]”, the “gcPBM binding intensity (ln)” value was determined as 7.1. On to CATATTATTATTTTGGTGCATACTTATATATATTTT, for which the “gcPBM binding intensity (ln)” value was found to be 9.74.

As to “AAAAAAAAAAAAAGTGCACACGATTTAAGGCCTATA [CACACA_site2823]”, the “gcPBM binding intensity (ln)” value stood at 10.9.

Consider TTTATTTTTTACCAAGTGCAATATATTATAATAATA, for which the “gcPBM binding intensity (ln)” value was determined as 7.77. To “ACAATATTTTTTTATAAACACACATATATATAAATA [CACACA_site9175]” belongs 7.18; to TTTGTTCTTTTTGAAGTGCACTGAAATATAACAAAA, 10.7. To AGGTTTTCTTAAATAGTGCATTATAACAAAAATAAA belongs 9.66; to “ATATAAATTGGCAATAGTACATAAAGGCATAGAAAG [XGTACX_site2674]”, 7.31. On to TTATATAATTTAATAGTGCAATTATATTAATTTTTC, for which the “gcPBM binding intensity (ln)” value was 7.73. “TGTATATGTGAAGCAAGGGATGCGGCAGACATAACA [CACACA_negctrl_site1339]”: the “gcPBM binding intensity (ln)” value was found to be 7.07. To TAATAATTTTATAAAGTGCATAAAAATAAAAATTTT belongs 8.89; to “ATATATTTATAATAGGTGCATATGTTTTATTTTTCC [GTGCAC_site9849]”, 10.2. To ATACTTTTATTTTTGGTGCATATATCATGTAGACGT belongs 10.2; to TAATATTTTAATTGTGTGCACATTAATATTATAAAA, 9.3; to CCTAATTTTATTAGGGTGCATTTTTAGTTAAATATA, 11.2. Take “TTATATGCATAAAAAGGTACACATATATAAATAAAT [XGTACX_site6894]”: the “gcPBM binding intensity (ln)” value turned out to be 7.12.

Take CTTTCGGTTGGAGAGGTGCGCTTCTCCTTTATAATA: the “gcPBM binding intensity (ln)” value came to 11. Turning to “TACATGCTTATTTTAACACACAAATGGTAGTAATAA [CACACA_site766]”, the “gcPBM binding intensity (ln)” value worked out at 6.93.

For the sequence “CACACCCACCAACACACACACACACCCACCCATATA [CACACA_site366]”, the “gcPBM binding intensity (ln)” value was found to be 7.11. Take “ATTTTTTTTTTTTTTTTTTGGTTTTCTTTAGGAGTT [CACACA_negctrl_site1258]”: the “gcPBM binding intensity (ln)” value worked out at 6.9. To “TAAATATATTTATATTGTACATTTATGTTGATACCA [XGTACX_site228]” belongs 6.88.

As for “TTTAAAAAAAATATGTGTACTTAATATTTTCATATA [XGTACX_site7421]”, the “gcPBM binding intensity (ln)” value is 6.78.

For the sequence “ATTCGTCACATTTTTTGATATATATATATATATATA [CACACA_negctrl_site1785]”, the “gcPBM binding intensity (ln)” value turned out to be 9.68. With “TATCATATATGAAGGTGTACGATTTATTATATAAAT [XGTACX_site7010]”, the “gcPBM binding intensity (ln)” value was 7.04.

Regarding ACTGCGTTTTTACACGCGCACTGCAATGAACAATAT, the “gcPBM binding intensity (ln)” value worked out at 8.05. Regarding “ATATTCTTGTTTAATACACACTGTAGTATTATATAT [CACACA_site4400]”, the “gcPBM binding intensity (ln)” value stood at 7.17. For the sequence “ATATATTTAAAAAAATGTACAAATCATAAATGCAAG [XGTACX_site4230]”, the “gcPBM binding intensity (ln)” value stood at 7.07. For “TAGCTGTTCAAAAAATGTACATATATAATATATATA [XGTACX_site5842]”, the “gcPBM binding intensity (ln)” value was 7.49. Take “TCTTTTTTTTTTTTTTTTTTTTTTTATTTATTCATA [CACACA_negctrl_site1827]”: the “gcPBM binding intensity (ln)” value was 6.85.

With “CATTAACATTTTATTACACACAATAATTTATAAGTA [CACACA_site4083]”, the “gcPBM binding intensity (ln)” value turned out to be 7.06. With “AACATTTTAAATTATACACACATTTTGAATATATAT [CACACA_site3470]”, the “gcPBM binding intensity (ln)” value came out at 7.2. Regarding “CATATTTACATTAAGTGTACTTATGAATATATATAC [XGTACX_site7962]”, the “gcPBM binding intensity (ln)” value amounted to 7.03.

Turning to “ATGTATATATTTACGTGTACATATTCATGTGATATC [XGTACX_site5871]”, the “gcPBM binding intensity (ln)” value was determined as 7.

As to “TCACCATATAAACGTGCACACTACAAAAATATATAA [CACACA_site5413]”, the “gcPBM binding intensity (ln)” value amounted to 11. As for “AAAAAATAAATAAATACACACACACTAATATATATA [CACACA_site8488]”, the “gcPBM binding intensity (ln)” value was 7.67. To “GCCGCACCCAGATACGCACACAAGAAAAAAATATTC [CACACA_site3456]” belongs 11.1; to “CATATATAAATATAAATATATATATATATATATATG [XGTACX_negctrl_site493]”, 7.56; to “ATACATCGTATATAAGTGCATATTAAGGTCTTAAGA [GTGCAC_site9560]”, 8.11. As to “TTTTTATTTATATGATACTTATATATATATATATAT [CACACA_negctrl_site462]”, the “gcPBM binding intensity (ln)” value was 9.5. In the case of “TTTTCTCTAAAAAGGTGTACAACTAATAATGCACTG [XGTACX_site6074]”, the “gcPBM binding intensity (ln)” value was 9.09. “ACATTCAATCTACTGTGTACATATTAAACTTTGAAA [XGTACX_site2913]”: the “gcPBM binding intensity (ln)” value amounted to 7.49. For TAATATAAATGAAAGGTGCTTTTGCTTTCTTTTTTT, the “gcPBM binding intensity (ln)” value was 7.08. Consider “TGTAGAAATGGGTGCACACACATATATAATATATAT [CACACA_site2507]”, for which the “gcPBM binding intensity (ln)” value was 12.3. In the case of “TATTTATGCACGCGTGCACACACATATGAAAAAAGG [CACACA_site9090]”, the “gcPBM binding intensity (ln)” value stood at 10.4. For “AATATATTTTTTTTTTGTACATATTGTAAAATAATA [XGTACX_site6805]”, the “gcPBM binding intensity (ln)” value is 6.99. To “GAATAAAGGAGAGGCACACATATATATATATATATA [CACACA_site2452]” belongs 9.61; to “CACCCCCACAGACACACACACACACCGATATATATA [CACACA_site8010]”, 7.89; to “AATAAAAAAAAAAATAATATATATGTATAAATATAT [CACACA_negctrl_site1561]”, 6.83.
